This is an account of results in PubChem BioAssay (EPA / NIEHS).

Records with an inconclusive call do not appear. Active and inactive are the calls of the source. How the source made its calls, unless noted: active means hit-call score of the fitted dose curve at least 0.9, where 1 is the maximum; inconclusive means response in the unintended direction; inactive means score below 0.9.

A word on the AC50: it is the concentration at which the activity in the assay is half-maximal.

The nature of assay [1]: CCTE_Harrill_HTTr_Viability_DMEM_6hr: (Pilot) CCTE's 6-hour Cell Viability Assessment for the High-Throughput Transcriptomics (HTTr) Platform, in MCF-7 cells cultured in DMEM + 10% fetal bovine serum, Harrill Lab (AID 2283973; active means hit-call score of the fitted dose curve at least 0.9, where 1 is the maximum; inactive means score below 0.9). Put shortly:
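Propidium iodide uptake imaged by high-content analysis after six hours of chemical treatment in an eight-concentration series. Cells: MCF-7 grown in DMEM with 10% fetal bovine serum; DMSO as baseline.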

For assay [2], the target named is THRB (gene 7068) (UniProt P10828). As to the kind of experiment: TOX21_TRB_BLA_Agonist_Followup_ratio: Tox21 Thyroid Hormone Receptor beta Agonism Beta-lactamase (BLA) Follow-Up Assay, Ratio (AID 2283954). The gist of the method: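 Agonist mode: compounds (11-point, triplicate) incubated 18 h with HEK293T cells carrying GAL4-DBD/human TRβ-LBD and UAS-β-lactamase. Blue/green (460/530 nm) FRET ratio read after 2 h CCF4-AM loading; CellTiter-Glo viability run in the same plates.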

The target is the same in assay [3]. As to the kind of experiment: TOX21_TRB_COA_Agonist_Followup_ratio: Tox21 Thyroid Hormone Receptor beta Agonism through Coactivator Recruitment Follow-Up Assay, Ratio (AID 2283963; active means hit-call score of the fitted dose curve at least 0.9, where 1 is the maximum; inactive means score below 0.9). The gist of the method:
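First, the GST-fused TRβ ligand-binding domain (5.0 nM) was incubated with test compound in 0.10% BSA. Next, fluorescein-tagged SRC-2 peptide (200 nM) and terbium anti-GST antibody (2 nM) were added. Finally, TR-FRET emission ratios were normalized against DMSO and T3 controls.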

In assay [4] the target is Retinoic acid receptor RXR-alpha (Homo sapiens) (UniProt P19793). As to the kind of experiment: TOX21_TR_RXR_BLA_Agonist_Followup_ratio: Tox21 Thyroid Hormone Receptor beta Retinoid X Receptor alpha (RXRa) Agonism Beta-lactamase (BLA) Follow-Up Assay, Ratio (AID 2283968). The gist of the method:
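Cells were first allowed to attach for 5 h, after which compounds in DMSO were pinned at 11 concentrations and incubated 16 h at 37C. LiveBLAzer CCF4-AM substrate was then added for 2 h at room temperature before reading 460 and 530 nm fluorescence.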

The nature of assay [5]: TOX21_TR_RXR_BLA_Agonist_Followup_viability: Viability Assessment in the Tox21 Thyroid Hormone Receptor beta Retinoid X Receptor alpha (RXRa) Agonism Beta-lactamase (BLA) Follow-Up Assay (AID 2283970). The gist of the method:
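Viability counter-screen run alongside the RXRa bla follow-up: HEK293T reporter cells were treated for 16h at 37C in stripped-serum medium, then ATP was quantified by luciferase-coupled CellTiter-Glo. Decreased signal relative to DMSO marked cytotoxicity.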

The target of assay [6] is THRB (gene 7068) (UniProt P10828). As to the kind of experiment: TOX21_TRB_BLA_Antagonist_Followup_ratio: Tox21 Thyroid Hormone Receptor beta Antagonism Beta-lactamase (BLA) Follow-Up Assay, Ratio (AID 2283958). Put shortly:
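Cells were plated and allowed to attach for 5 h, then dosed with compounds in DMSO at 11 concentrations for 18 h at 37C. Beta-lactamase reporter activity was measured via CCF4-AM FRET as the 460:530 nm ratio.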

Assay [7] is described as follows: TOX21_TRB_BLA_Antagonist_Followup_viability: Viability Assessment in the Tox21 Thyroid Hormone Receptor beta Antagonism Beta-lactamase (BLA) Follow-Up Assay (AID 2283961). The gist of the method: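 Cytotoxicity is measured in parallel with the antagonist-mode TRβ beta-lactamase screen, using ATP-coupled luciferase luminescence. Engineered HEK293T cells are treated for 18 h with 11-point compound series in triplicate.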

Assay [8] concerns the target THRB (gene 7068) (UniProt P10828). As to the kind of experiment: TOX21_TRB_COA_Antagonist_Followup_ratio: Tox21 Thyroid Hormone Receptor beta Antagonism through Coactivator Recruitment Follow-Up Assay, Ratio (AID 2283967). The text has this: TOX21_TRb_COA_Antagonist_Followup is a secondary assay for specificity for the TOX21_TR_GH3_LUC_Agonist assay. The LanthaScreen TR-FRET TR coactivator assay kits were used to determine TR activity in a cell-free functional assay. A time-resolved fluorescence resonance energy transfer (TR-FRET) signal was indicative of coactivator (SRC-2) recruitment.TOX21_TRB_COA_Antagonist_Followup_ratio is assay component calculated in the TOX21_TRB_COA_Antagonist_Followup assay. The TR-FRET ratio of acceptor emission (ch2) to donor emission (ch1) is indicative of the resonance energy transfer to the fluorescein tag on the coactivator peptide following recruitment to the receptor.Data from the assay component TOX21_TRB_COA_Antagonist_Followup_ratio was analyzed into 1 assay endpoint. This assay endpoint, TOX21_TRB_COA_Antagonist_Followup_ratio, was analyzed in the positive analysis fitting direction relative to DMSO as the negative control and baseline of activity. […] Furthermore, this assay endpoint can be referred to as a primary readout, because this assay has produced multiple assay endpoints and this ratio serves a reporter gene function to understand target activity. […]
Cell Media Required: Growth (90% DMEM/F-12, 10% Fetal Bovine Calf Serum, 100U/ml Penicillin, 100 ug/ml Streptomycin), Assay (10ng/mL sodium selenite, 10 ug/mL humanapo-transferrin, 10 uM ethanolamine, 10 ug/mL insulin, 500 ug/mL bovine serum albumin (BSA))Assay Protocol: 4 uL mixture of the receptor LBDs expressed as glutathione S-transferase (GST) fusion proteins (2.5 nM for TRa and 5.0 nM for TRb) and BSA (0.10%; Sigma-Aldrich) were incubated with 23 nL of control or test compound. A time-resolved fluorescence resonance energy transfer(TR-FRET) signal was indicative of coactivator recruitment using a 2 uL mixture of fluoresce in-labeled SRC-2 peptide (200 nM) and terbium-labeled anti-GST antibody (2nM), which transferred resonance energy to the fluorescein tag on the coactivator peptide following recruitment to the receptor. […]

The target of assay [9] is Retinoic acid receptor RXR-alpha (Homo sapiens) (UniProt P19793). As to the kind of experiment: TOX21_TR_RXR_BLA_Antagonist_Followup_ratio: Tox21 Thyroid Hormone Receptor beta Retinoid X Receptor alpha (RXRa) Antagonism Beta-lactamase (BLA) Follow-Up Assay, Ratio (AID 2283972). Put shortly:
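Antagonist mode used GAL4 UAS-driven beta-lactamase in HEK293T cells expressing RXRa, treated for 16 h with compound concentration series. Activity was taken from the blue/green (460:530 nm) ratio of cleaved to uncleaved substrate.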

The next assay has as its target THRA (gene 7067) (UniProt P10827). As to the kind of experiment: TOX21_TRA_COA_Antagonist_Followup_ratio: Tox21 Thyroid Hormone Receptor alpha Antagonism through Coactivator Recruitment Follow-Up Assay, Ratio (AID 2283953). Put shortly: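 GST-TRα LBD 2.5 nM, BSA 0.10%, + cpd; then FITC-SRC-2 peptide 200 nM + Tb-anti-GST Ab 2 nM. TR-FRET ratio 520/495 nm. Norm: DMSO = 0%, T3 = 100%.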

Sequence of Retinoic acid receptor RXR-alpha (Homo sapiens) (P19793 whole entry, looked up, the tested form may be a part): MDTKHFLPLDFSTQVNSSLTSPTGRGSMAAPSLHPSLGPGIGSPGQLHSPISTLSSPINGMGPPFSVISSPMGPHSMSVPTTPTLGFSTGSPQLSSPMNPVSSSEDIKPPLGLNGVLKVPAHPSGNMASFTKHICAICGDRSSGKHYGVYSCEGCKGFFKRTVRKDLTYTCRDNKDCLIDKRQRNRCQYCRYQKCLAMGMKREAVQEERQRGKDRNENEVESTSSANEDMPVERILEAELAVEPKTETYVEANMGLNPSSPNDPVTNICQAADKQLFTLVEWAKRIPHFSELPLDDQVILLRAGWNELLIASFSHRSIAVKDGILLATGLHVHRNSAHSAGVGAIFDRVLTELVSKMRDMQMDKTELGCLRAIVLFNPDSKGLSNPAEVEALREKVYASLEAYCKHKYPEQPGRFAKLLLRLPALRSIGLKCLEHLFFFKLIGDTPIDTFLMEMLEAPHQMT
Sequence of THRB (gene 7068) (P10828 whole entry, looked up, the tested form may be a part): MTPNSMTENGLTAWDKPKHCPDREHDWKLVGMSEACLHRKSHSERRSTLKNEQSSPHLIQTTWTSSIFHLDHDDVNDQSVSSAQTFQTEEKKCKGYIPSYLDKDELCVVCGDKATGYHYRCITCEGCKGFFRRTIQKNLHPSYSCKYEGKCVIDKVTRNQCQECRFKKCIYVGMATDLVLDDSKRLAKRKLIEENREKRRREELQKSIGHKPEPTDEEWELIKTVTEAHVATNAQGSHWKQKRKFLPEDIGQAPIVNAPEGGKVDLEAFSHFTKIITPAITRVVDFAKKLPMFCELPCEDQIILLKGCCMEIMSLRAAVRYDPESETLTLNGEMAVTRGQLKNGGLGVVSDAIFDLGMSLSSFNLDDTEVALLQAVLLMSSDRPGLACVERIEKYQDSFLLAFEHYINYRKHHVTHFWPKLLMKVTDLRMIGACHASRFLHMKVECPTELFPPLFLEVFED
Sequence of THRA (gene 7067) (P10827 whole entry, looked up, the tested form may be a part): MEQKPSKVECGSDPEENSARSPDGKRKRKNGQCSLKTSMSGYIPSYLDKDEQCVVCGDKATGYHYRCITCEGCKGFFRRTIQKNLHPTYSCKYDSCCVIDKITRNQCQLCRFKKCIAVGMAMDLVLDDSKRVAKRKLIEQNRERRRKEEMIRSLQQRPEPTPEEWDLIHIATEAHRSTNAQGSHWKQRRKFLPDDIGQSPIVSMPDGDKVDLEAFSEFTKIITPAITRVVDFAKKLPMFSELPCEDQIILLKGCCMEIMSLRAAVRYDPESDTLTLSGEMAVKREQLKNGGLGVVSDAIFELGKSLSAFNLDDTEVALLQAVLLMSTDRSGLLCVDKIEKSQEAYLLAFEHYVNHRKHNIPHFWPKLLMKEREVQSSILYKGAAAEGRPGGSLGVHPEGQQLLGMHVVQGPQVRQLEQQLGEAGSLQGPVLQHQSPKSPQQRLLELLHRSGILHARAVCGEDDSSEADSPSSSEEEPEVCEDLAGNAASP

Consider `CC(C)C(=O)Nc1ccc([N+](=O)[O-])c(C(F)(F)F)c1`, for which the outcome in assay [1] was inactive.
Take `O=c1[nH]cnc2c1ncn2[C@H]1CC[C@@H](CO)O1`: the AC50 in the assay with THRB (gene 7068) [2] is 9.78 µM (active). In addition, the result (with THRB (gene 7068) [3]; in [4]; in [5]) was inactive.
On to `COc1cc2c(c(OC)c1OC)-c1ccc(OC)c(=O)cc1[C@@H](NC(C)=O)CC2`, for which, in the assay with THRB (gene 7068) [6], the AC50 was 0.0894 µM (active). The molecule was classed as inactive (in assay [7]; with THRB (gene 7068) [8]; in assay [9]).
Regarding `Cc1nccn1-c1ccc(Sc2cccc(C3(C(N)=O)CCOCC3)c2)cc1`, the result (with THRA (gene 7067); in assay [7]; with THRB (gene 7068) [8]; in [9]) was inactive. Besides, the AC50 in the assay with THRB (gene 7068) [6] is 21.5 µM (active).
As to `Nc1ccn([C@@H]2O[C@H](CO)[C@@H](O)[C@@H]2O)c(=O)n1`, the molecule was classed as inactive (in assay [7]; with THRB (gene 7068) [8]).
`Cn1c(=O)c2[nH]cnc2n(C)c1=O`: the result (in the assay with THRB (gene 7068) [2]; with THRB (gene 7068) [3]; in assay [4]; in [5]) was inactive.
